Measured values from PubChem BioAssay (NCI).
About 79,000 compounds went through this panel and 15% of them were active in at least one assay; those are over-represented in the sample as a whole. Calls of active or inactive are those of the source. No stated cut-off is given here; in the data, active means growth inhibition above about 70%; inactive means the rest.

Tests used:
[1] = NCI Yeast Anticancer Drug Screen. Data for the rad50 strain (AID 155);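 further: 0% = growth of vehicle-only cultures of the same strain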; conditions: S. cerevisiae rad50 strain growth inhibition, active compounds read high
Method in brief: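 A DNA repair-deficient yeast mutant serves as the test organism; compound-induced growth inhibition is calculated against vehicle-treated cells.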

[2] = NCI Yeast Anticancer Drug Screen. Data for the mec2-1 strain (AID 157); conditions: S. cerevisiae mec2-1 strain, active compounds read high
Method in brief: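 Readout is yeast growth inhibition, normalised to vehicle-treated controls, in the mec2-1 strain exposed to compound.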

[3] = NCI Yeast Anticancer Drug Screen. Data for the sgs1 mgt1 strain (AID 161);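 further: 0% = growth of cultures given vehicle only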; conditions: S. cerevisiae sgs1 mgt1 strain, active compounds read high
Method in brief: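 Growth of a repair-deficient yeast mutant was monitored after compound treatment and expressed as inhibition relative to vehicle-treated cultures.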

[4] = NCI Yeast Anticancer Drug Screen. Data for the cln2 rad14 strain (AID 165);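 further: 0% = growth equal to vehicle treated cultures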; conditions: S. cerevisiae cln2 rad14 strain, active compounds read high
Method in brief: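 Relative to vehicle controls, growth inhibition of compound-treated cln2 rad14 yeast was recorded.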

[5] = NCI Yeast Anticancer Drug Screen. Data for the bub3 strain (AID 167); conditions: S. cerevisiae bub3 mutant strain, active compounds read high
Method in brief: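 Inhibition values come from growth of compound-treated mutant yeast normalised to vehicle-treated controls.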

[6] = NCI Yeast Anticancer Drug Screen. Data for the mlh1 rad18 strain (AID 175); conditions: S. cerevisiae mlh1 rad18 strain growth inhibition, active compounds read high
Method in brief: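 Test agents were incubated with a yeast strain of defined genotype (DNA damage repair defect). Inhibition of growth was derived by comparison with vehicle-exposed cultures.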

[7] = at 5.0 µM (retest, dose inferred, filed as 0.5)
[8] = at 50.0 µM (retest, dose inferred, filed as 5.0)

Measured: growth inhibition

CCCCN(CC)CC(C(C)=O)c1c(O)c2ccccc2oc1=O (configuration not stated)
inactive: [1]; [7] 8% | [1]; [8] 22% | [1]; at 50.0 µM 66.8% | [2]; [7] 4% | [2]; [8] 28% | [2]; at 50.0 µM 48.2% | [3]; [7] 0% | [3]; [8] 65% | [3]; at 50.0 µM 60.5% | [4]; [7] 15% | [4]; [8] 59% | [4]; at 50.0 µM 45.2% | [5]; [7] 21% | [5]; at 50.0 µM 59% | [6]; [7] -13% | [6]; [8] 34% | [6]; at 50.0 µM 42.9%
active: [5]; [8] 73%

C[C@]12CC[C@H]3[C@@H](CCC4=CC(=O)CC[C@@H]43)[C@@H]1CC[C@@H]2OC1(O)C(=O)c2ccccc2C1=O
active: [3]; at 50.0 µM 74.8%
inactive: [1]; [7] -7% | [1]; [8] 47% | [1]; at 50.0 µM 65.2% | [2]; [7] -6% | [2]; [8] 21% | [2]; at 50.0 µM 27.4% | [3]; [7] -2% | [3]; [8] 59% | [4]; [7] -16% | [4]; [8] 22% | [4]; at 50.0 µM 20.5% | [5]; [7] -8% | [5]; [8] 44% | [5]; at 50.0 µM 69.9% | [6]; [7] 11% | [6]; [8] 44% | [6]; at 50.0 µM 61.7%

COc1cc(C=Nc2cc(Br)c(OC)c(Br)c2)ccc1N(CCCl)CCCl
active: [1]; [8] 73% | [1]; at 50.0 µM 84.5% | [2]; [8] 79% | [3]; at 50.0 µM 76.2% | [6]; [8] 95% | [6]; at 50.0 µM 83.2%
inactive: [1]; [7] 1% | [2]; [7] -12% | [2]; at 50.0 µM 31.4% | [3]; [7] -1% | [3]; [8] 45% | [4]; [7] 1% | [4]; [8] 46% | [4]; at 50.0 µM 55.7% | [5]; [7] -8% | [5]; [8] -3% | [5]; at 50.0 µM -1.45% | [6]; [7] 54%

O=P1(NCCCl)OC(c2ccccc2)=CCN1CCCl (configuration not stated)
active: [1]; at 50.0 µM 97.9% | [2]; at 50.0 µM 94.1% | [3]; at 50.0 µM 99% | [4]; at 50.0 µM 96% | [5]; at 50.0 µM 89.6% | [6]; at 50.0 µM 98.8%
inactive: [1]; [7] -1% | [1]; [8] -1% | [2]; [7] -5% | [2]; [8] 6% | [3]; [7] 1% | [3]; [8] -1% | [4]; [7] -2% | [4]; [8] 5% | [5]; [7] -2% | [5]; [8] -1% | [6]; [7] -3% | [6]; [8] 1%

O=C(CCCC(=O)NNC(=O)Nc1cccc(S(=O)(=O)F)c1)NNC(=O)Nc1cccc(S(=O)(=O)F)c1
inactive: [1]; [7] 1% | [1]; [8] 3% | [2]; [7] 11% | [2]; [8] 20% | [3]; [7] 3% | [3]; [8] -19% | [4]; [7] -8% | [4]; [8] -8% | [4]; at 50.0 µM 52.7% | [5]; [7] -6% | [5]; [8] -1% | [6]; [7] 9% | [6]; [8] 33%
active: [1]; at 50.0 µM 73.2% | [2]; at 50.0 µM 72.3% | [3]; at 50.0 µM 80% | [5]; at 50.0 µM 84.3% | [6]; at 50.0 µM 72.8%

C[N-]c1nnnn1C.[Au+].c1ccc([PH+](c2ccccc2)c2ccccc2)cc1
active: [1]; [7] 99% | [1]; [8] 97% | [1]; at 50.0 µM 96.3% | [2]; [7] 99% | [2]; [8] 95% | [2]; at 50.0 µM 97.9% | [3]; [7] 99% | [3]; [8] 97% | [3]; at 50.0 µM 97% | [4]; [7] 96% | [4]; [8] 95% | [4]; at 50.0 µM 97.2% | [5]; [7] 98% | [5]; [8] 96% | [5]; at 50.0 µM 96% | [6]; [7] 97% | [6]; [8] 94% | [6]; at 50.0 µM 97%

COc1ccc(Br)cc1/C=C/[N+](=O)[O-]
active: [1]; [7] 90% | [1]; [8] 99% | [1]; at 50.0 µM 99.3% | [2]; [7] 90% | [2]; [8] 99% | [2]; at 50.0 µM 99.2% | [3]; [7] 91% | [3]; [8] 99% | [3]; at 50.0 µM 99.4% | [4]; [7] 83% | [4]; [8] 99% | [4]; at 50.0 µM 77.8% | [5]; [7] 92% | [5]; [8] 99% | [5]; at 50.0 µM 96.1% | [6]; [7] 92% | [6]; [8] 99% | [6]; at 50.0 µM 98.7%

COC1(OC)C(Cl)=C(Cl)C(Cl)=C1Cl
inactive: [1]; [7] 9% | [1]; at 50.0 µM 46.4% | [2]; [7] -2% | [2]; at 50.0 µM 46.5% | [3]; [7] -1% | [4]; [7] 0% | [4]; [8] 42% | [4]; at 50.0 µM -9.85% | [5]; [7] 2% | [5]; at 50.0 µM 58.8% | [6]; [7] 4%
active: [1]; [8] 95% | [2]; [8] 84% | [3]; [8] 91% | [3]; at 50.0 µM 75.2% | [5]; [8] 89% | [6]; [8] 76% | [6]; at 50.0 µM 78.8%

CNC1=C(C)C(=O)C2=C(C1=O)C(COC(N)=O)C1(O)C3C(CN21)N3C (configuration not stated)
inactive: [1]; [7] 13% | [2]; [7] 20% | [3]; [7] 19% | [3]; at 50.0 µM 69.8% | [4]; [7] 9% | [4]; at 50.0 µM 61.4% | [5]; [7] 3% | [5]; [8] 59% | [5]; at 50.0 µM 52.2% | [6]; [7] 47%
active: [1]; [8] 83% | [1]; at 50.0 µM 72% | [2]; [8] 90% | [2]; at 50.0 µM 74.9% | [3]; [8] 78% | [4]; [8] 84% | [6]; [8] 95% | [6]; at 50.0 µM 83%
